According to PubChem BioAssay (NCI):
This is part of a sample that, as a whole, favours compounds with a hit. Of some 83,000 tested, about 20% had one in any assay.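 Negative percent growth values reflect cell death: -40 means 40% of the cells present at the start died, and -100 means all died.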 The source made the active and inactive calls. The calls were made as follows: active = growth percent below 10; inactive = the rest.

Tested on: NCI-H23 lung
Experiment: NCI-60 one-dose screen, 48 h (100 = growth as untreated, 0 = no growth, -100 = all killed)
Details: 10 µM unless noted

| SMILES | growth |
| --- | --- |
| CS(=O)(=O)c1ccc(/C(=N/NC(N)=S)c2ccc(F)cc2)cc1 | 97.9% (inactive) |
| CC1(C)CC[C@]2(CO)CC[C@]3(C)C(=CC[C@@H]4[C@@]5(C)CCNCC(C)(C)[C@@H]5CC[C@]43C)[C@@H]2C1 | 88.4% (inactive) |
| C=C(CNCCc1ccc(O)cc1)[C@@H]1CC[C@]2(CO)CC[C@]3(C)[C@H](CC[C@@H]4[C@@]5(C)CCC(N)C(C)(C)[C@@H]5CC[C@]43C)[C@@H]12 (stereo not given in full) | -66.5% (active) |
| C(=N\Nc1nnc2n1N=C(c1ccccc1)CS2)/c1ccc(OCc2ccccc2)cc1 | 103% (inactive) |
| O=C(/C=C\c1ccc(O)c(O)c1)c1ccccc1O | 86.5% (inactive) |
| COc1ccc(/C=C2/CCc3cc4ccc(OC)cc4[o+]c32)c(O)c1 | 72.7% (inactive) |
| Cc1ccc(-c2nnc(SCc3nc(N)nc(Nc4ccccc4F)n3)n2-c2ccccc2)cc1 | 101% (inactive) |
| O=C(Nc1cccc(Cl)c1)Oc1c(Cl)c(Cl)c(Cl)c(Cl)c1Cl | 88.1% (inactive) |
| COc1ccc(-c2csc(NC(=O)CSc3nc(C)cc(=O)[nH]3)n2)cc1 | 91.1% (inactive) |
| Cc1c(C)c2c(c(C)c1OC(=O)CCC(=O)[O-])CCC(C)(CCCCCCCCCCC[P+](c1ccccc1)(c1ccccc1)c1ccccc1)O2 (stereo not given) | -16.5% (active) |
| CCN(CC)CCCNC(=O)c1c2c(n3ccccc13)C(=O)c1ncccc1C2=O | -38.7% (active) |
| O=C(/C=C/c1ccc([N+](=O)[O-])cc1)c1cccc(Nc2nc(Nc3ccccc3)nc(Nc3ccccc3)n2)c1 | 60.9% (inactive) |
| CN1CC(c2ccccc2)C(C(=O)c2ccc(Br)cc2)C12C(=O)Nc1ccccc12 (stereo not given) | 96.2% (inactive) |
| COCCNC(=O)Cc1cc(-c2ccc(Cl)cc2)n(-c2ccccc2)c1C | 73.6% (inactive) |
| CNc1nc2ncc(-c3c(C)noc3C)cc2n1Cc1ccccc1 | 55.5% (inactive) |
| CC1(C)CC[C@]2(CO)CC[C@]3(C)[C@H](CC[C@@H]4[C@@]5(C)CC[C@H](O)C(C)(C)[C@@H]5CC[C@]43C)[C@H]2[C@H]1O | 87.1% (inactive) |
| COC(=O)[C@@H](Cc1c[nH]c2ccccc12)NC[C@@H](O)CN1C(=O)/C(=C\c2cc(OC)c(OC)c(OC)c2)c2ccccc21 | 76.6% (inactive) |
| CCc1ccc(Cc2cnc(NC(=O)c3cc(C)oc3C)s2)cc1 | 52.8% (inactive) |
| CN1CCN(CC(=O)N(C)c2ccc(N=C(c3ccccc3)c3c(O)[nH]c4ccc([N+](=O)[O-])cc34)cc2)CC1 | 80.4% (inactive) |
| COc1cc2c(c(OC)c1OC)CCC(c1cccc(NC(=O)c3cccc(Cl)c3)c1)O2 (stereo not given) | 92.7% (inactive) |

| SMILES | growth |
| --- | --- |
| O=C1C2C(c3cccs3)C=C(c3ccc(Cl)cc3)N2C(=S)N1c1ccccc1 (stereo not given) | 94.2% (inactive) |
| CCN1CCN(c2cc(C(=O)Nc3cccc(Nc4ccc5c(OC)cccc5n4)c3)cc(C(F)(F)F)c2)CC1 | 44.5% (inactive) |
| CCCNNC(=O)c1ccc(CNC(=O)/C=C/c2ccccc2)cc1 | 50.3% [2.5 µM] (inactive) |
| CC(=O)Oc1ccccc1C(=O)N(Cc1ccc2c(Cl)cc(Cl)c(O)c2n1)c1ccccc1 | 50.3% (inactive) |
| CN(C)c1ccc(/C=N/NC(=O)CSc2nc3sc4c(c3c(=O)n2-c2ccccc2)CCCCC4)cc1 | 29.7% (inactive) |
| N#Cc1nn(-c2ccccn2)c(N)c1C#N | 105% (inactive) |
| CC(Cc1cccc2ccccc12)C(N)=O (stereo not given) | 99.9% (inactive) |
| Cc1nc2ccccc2c(/C=C/c2ccc(Br)cc2)c1C(=O)/C=C/c1ccccc1 | 8.31% (active) |
| c1ccc2[nH]c(-c3ccc(-c4nccc5c4[nH]c4ccccc45)cc3)nc2c1 | 69.1% (inactive) |
| Cc1[nH]c(C(=O)Nc2ccc(C(N)=O)cc2OC(C)C)c(Cl)c1Cl | 97.6% (inactive) |
| C/C=C(/C)C(=O)O[C@@H]1CC(C)(C)CC2C34OC(=O)[C@@]21CC[C@@]3(C)[C@]1(C)CCC2C(C)(C)C(=O)CC[C@]2(C)C1C[C@@H]4O (stereo not given in full) | 73.5% (inactive) |
| C=C(C[n+]1ccccc1)[C@@H]1CC[C@]2(C(=O)OC)CC[C@]3(C)[C@H](CC[C@@H]4[C@@]5(C)CCC(=O)C(C)(C)[C@@H]5CC[C@]43C)[C@@H]12 | 87.9% (inactive) |
| COC(=O)c1c(C(=O)OC)c2ccc3c4ncccc4ccc3n2c1C(=O)c1ccc(C)cc1 | 101% (inactive) |
| O=C1c2ccccc2-c2c1c1ccncc1c(=O)n2CCCn1ccnc1 | 51.8% (inactive) |
| O=C1Nc2ccccc2/C1=C/c1cccn1CCCCCCn1c2ccccc2c(=O)c2ccccc21 | 73.6% (inactive) |
| O=C(Nc1ccccc1CNc1nc(Nc2ccc(OCCN3CCCC3)cc2)ncc1Cl)NC1CCCCC1 | 87.2% (inactive) |
| CSc1nc(CC(C)C)c(C#N)c(=O)n1C | 66.8% (inactive) |
| CS(=O)(=O)Nc1cc(-c2ccc3ncnc(Nc4cccc(Cl)c4)c3c2)cnc1Cl | 6.5% (active) |
| N#Cc1c(-c2ccc(Cl)cc2)nc(NN=Cc2cccc(Cl)c2)nc1N1CCOCC1 | 101% (inactive) |
| CNC1=C([N+](=O)[O-])C(c2ccc(OC)cc2)C(C#N)=C(c2ccc[nH]2)O1 (stereo not given) | 98.5% (inactive) |
